# Screening results deposited in PubChem BioAssay by Broad Institute.
# A selection: hits, their analogues and other compounds. The true share with any hit is near 2.3%.
# SIRT5 inh – SIRT5 desuccinylase inhibitors, primary screen, biochemical, fluorescence imaging, single point, set 5; NAD-dependent protein deacylase sirtuin-5, mitochondrial (Homo sapiens), Q9NXA8; Purified SirT5, succinyl-peptide AMC, trypsin-coupled fluorescence; inhibition, % at 15 µM; hit rate 1.1% among 330,000; AID 652115, 2013; in the data active = inhibition above about 15%; inconclusive = no clear call, values can overlap the other calls
# ERp5 inh – inhibitors of ERp5-driven insulin aggregation, primary screen, biochemical, turbidity, absorbance 650 nm, single point. 90 min. inhibition, % at 9.99 µM. hit rate 0.05% among 350,000. AID 651711, 2012;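 active = mean replicate inhibition above about 25%, with every replicate also reaching it, limit read from the data, passing the limit was not always enough; inconclusive = only one of those two criteria met; inactive = neither criterion met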
# Target sequence (Q15084 whole entry, looked up): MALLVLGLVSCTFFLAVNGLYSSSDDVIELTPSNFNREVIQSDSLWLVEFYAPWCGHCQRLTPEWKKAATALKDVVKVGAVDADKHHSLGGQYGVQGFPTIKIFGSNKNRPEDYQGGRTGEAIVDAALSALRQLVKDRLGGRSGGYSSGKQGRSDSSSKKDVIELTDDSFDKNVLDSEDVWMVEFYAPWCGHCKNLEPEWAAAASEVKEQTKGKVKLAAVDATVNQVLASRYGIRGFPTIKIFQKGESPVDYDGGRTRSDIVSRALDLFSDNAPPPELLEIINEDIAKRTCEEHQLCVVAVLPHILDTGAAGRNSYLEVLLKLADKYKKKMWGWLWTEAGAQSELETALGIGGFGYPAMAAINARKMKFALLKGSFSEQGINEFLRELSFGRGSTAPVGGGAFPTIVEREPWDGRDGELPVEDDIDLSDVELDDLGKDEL
# Rtt109 HAT inh – inhibitors of C. albicans Rtt109/Vps75 HAT, primary screen, biochemical, ThioGlo CoA-SH fluorescence, plate reader; AID 540336, 2011; Histone acetyltransferase RTT109 (Candida albicans (strain SC5314 / ATCC MYA-2876)), …; inhibition, % at 34.9 µM; purified Rtt109/Vps75, 4 h; hit rate 0.16% among 330,000;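 active = inhibition of at least 50% in every replicate; inconclusive = best replicate reaches 50% inhibition but some replicates fall short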
# PDI turbidity – inhibitors of human PDI, primary screen, biochemical, turbidity, single point, plate reader; Protein disulfide-isomerase (Homo sapiens), P07237; hit rate 0.052% among 350,000; AID 588391, 2011; inhibition, % at 10 µM; PDI insulin aggregation turbidity, A650, 90 min;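 active = mean inhibition across replicates of 30% or more, whatever share of single replicates reach that level; inconclusive = mean inhibition below 30% while every single replicate reaches 30%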
# DENV2 CPE rescue – inhibitors of DENV2 cytopathic effect, primary screen, cell-based, plate reader, single concentration; CPE inhibition, % at 9.99 µM; hit rate 1.7% among 350,000; AID 651640, 2012; DENV2-infected cells, cytopathic effect rescue; in the data active = CPE inhibition above about 20%, passing the limit was not always enough; inconclusive = no clear call, values can overlap the other calls; tested in BHK-21 cells;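 note: 0% = median of neutral control wells and 100% = median of positive control wells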
# * marks the source's active call; other numbers are inactive results; ? = inconclusive; nt = not tested or not shown; ! = not confirmed by another sample.
SMILES,SIRT5 inh,ERp5 inh,Rtt109 HAT inh,PDI turbidity,DENV2 CPE rescue
COc1ccc(OC)c(C2CC(=O)N3CN(c4ccc(C)c(Cl)c4)CSC3=C2C#N)c1 (configuration not stated),-1.0,-6.0,91.1*,nt,0.3
COc1ccc(CN2C[C@H](C)[C@H](OC)CN(C)C(=O)c3cc(NC(=O)c4nc5ccccc5s4)ccc3OC[C@@H]2C)cc1,nt,-7.8,nt,nt,22.0*
Cc1ccc(S(=O)(=O)N(C)C[C@H]2Oc3c(NS(=O)(=O)c4ccc(Cl)cc4)cccc3C(=O)N([C@@H](C)CO)C[C@H]2C)cc1,2.6,-5.0,nt,nt,74.4*
OC[C@@H]1[C@H]2c3ccccc3OC1(CO)N=C1SCc3ccccc3CN12,2.8,-0.1,nt,nt,1.9
C[C@@H]1CN([C@H](C)CO)C(=O)c2cc(NC(=O)Nc3cccc4ccccc34)ccc2O[C@@H]1CN(C)Cc1ccc(C(=O)Nc2ccccc2N)cc1,15.4*,-0.7,nt,nt,?
Cc1cc(C(C)(C)CC(C)(C)C)ccc1OCCOCC[N+](C)(C)Cc1ccccc1,0.3,7.4,56.0*,23.2,10.0
O=C(C[C@H]1CC[C@@H]2[C@H](COC[C@H](O)CN2C(=O)C2CCCC2)O1)NCc1ccncc1,-4.9,-19.6,nt,nt,30.3*
COc1cccc(S(=O)(=O)N(C)C[C@@H]2OCc3cnnn3CCCC(=O)N([C@@H](C)CO)C[C@@H]2C)c1,2.2,2.9,nt,2.4,20.1*!
C[C@@H]1CN([C@H](C)CO)C(=O)c2cccc(NC(=O)c3cnccn3)c2O[C@H]1CN(C)S(=O)(=O)c1cccs1,1.3,3.2,nt,nt,-6.4
CCOc1cc(/C=N/NC(=O)CSc2nncn2C)ccc1OCc1cccc(C)c1,nt,nt,50.3*,-13.0,nt
CC(C)(C)OC(=O)C(Cc1ccc(OC(C)(C)C)cc1)NC(=O)CNC(=O)OCc1ccccc1 (configuration not stated),9.4,0.4,7.2,-1.4,76.7*
CC(C)=NNC(=O)CN1C(=O)NC2NC(=O)NC21 (configuration not stated),1.5,4.9,-1.0,5.1,33.7*
COc1ccc(NC(=O)Nc2ccc3c(c2)CC(=O)N([C@@H](C)CO)C[C@@H](C)[C@@H](CN(C)S(=O)(=O)c2ccc(C)cc2)O3)cc1,1.2,-1.1,nt,nt,-10.1
CC(=O)N(C)C[C@@H]1[C@H](c2ccc(-c3ccc(F)cc3)cc2)[C@H](CO)N1C(C)=O,7.5,4.4,nt,nt,1.4
COc1cccc(S(=O)(=O)N(C)C[C@H]2Oc3cc(C4=CCCC4)ccc3S(=O)(=O)N([C@H](C)CO)C[C@@H]2C)c1,3.2,1.5,nt,nt,37.6*
C[C@H]1CCCCO[C@@H](CN(C)S(=O)(=O)c2ccccc2)[C@@H](C)CN([C@@H](C)CO)C(=O)c2cc(NS(C)(=O)=O)ccc2O1,0.8,3.9,nt,nt,12.9
C/C=C/c1ccc([C@H]2[C@H](CO)N(C(=O)c3cnccn3)C23CN(C(=O)C2CC2)C3)cc1,-14.1,-3.0,nt,nt,33.4*
CO[C@H]1CN(C)C(=O)c2cc(NS(C)(=O)=O)ccc2OC[C@@H](C)N(C(=O)c2ccc3c(c2)OCO3)C[C@H]1C,nt,3.6,nt,nt,27.5*
C[C@H](CO)N1C[C@H](C)[C@@H](CN(C)C(=O)Cc2ccccn2)Oc2ncc(C#CC3CC3)cc2C1=O,-1.4,1.4,nt,nt,-1.1
COc1ccccc1OCCNC(=O)CN1C(=O)NC2(CCCCC2)C1=O,-0.3,9.1,-3.7,0.6,-1.1
O=[N+]([O-])c1ccc(CNc2ccc(Cl)cc2)s1,0.7,0.9,2.4,-30.2,0.9
Cn1cccc1C(=O)c1cccc([N+](=O)[O-])c1,17.2*,?,17.8,-2.1,1.0
CCOc1ccc(N(CC(=O)NCC2CCCO2)C(=O)CCC(=O)Nc2nccs2)cc1 (configuration not stated),16.7*,8.5,8.6,-0.2,2.0
Cc1cc2c(=O)n(C)c(SCC(=O)Nc3ccc(F)cc3)nc2s1,1.0,-2.4,-4.3,11.8,37.0*
C[C@@H]1CN([C@@H](C)CO)C(=O)c2cc(C#Cc3ccccc3F)cnc2O[C@H]1CN(C)C(=O)C1CCC1,-2.0,-6.9,nt,nt,2.2
SMILES,SIRT5 inh,ERp5 inh,Rtt109 HAT inh,PDI turbidity,DENV2 CPE rescue
CN1C[C@@H]2[C@H](c3ccccc31)[C@@H](CO)N2Cc1ccccc1,-1.6,6.9,nt,nt,44.2*
COc1ccc2c3c([nH]c2c1)[C@H](CO)N(C(=O)C1CCCC1)CC31CN(S(C)(=O)=O)C1,6.3,-9.9,nt,nt,14.1
CC(=O)Nc1cccc2ncccc12,nt,8.2,4.6,10.0,32.0*
CC(C)C#Cc1ccc2c(c1)O[C@@H](CN(C)Cc1ccccn1)[C@H](C)CN([C@H](C)CO)S2(=O)=O,18.7*,2.5,nt,nt,-8.0
CCCCn1c(N)c(N(CC)C(=O)c2cc(C)cc(C)c2)c(=O)[nH]c1=O,-3.6,1.7,2.5,17.8,35.0*
CCOC(=O)c1c(N)c2cc([N+](=O)[O-])cnc2n1C,-1.7,-0.1,nt,6.9,3.2
C[C@H](CO)N1C[C@H](C)[C@H](CN(C)Cc2ccc(C(=O)O)cc2)Oc2c(NS(=O)(=O)c3ccccc3)cccc2C1=O,-4.9,12.0,nt,nt,50.3*
C[C@@H]1CN([C@H](C)CO)C(=O)c2cc(C#Cc3ccccc3F)cnc2O[C@H]1CN(C)C(=O)C1CCC1,-2.9,-6.3,nt,nt,4.1
C[C@@H]1CN([C@H](C)CO)C(=O)c2cc(NC(=O)CCN3CCOCC3)ccc2O[C@@H]1CN(C)C(=O)Nc1ccc(F)cc1,0.6,-3.4,nt,nt,9.4
COc1cccc(C2=CC(=O)C[C@H](c3ccc(F)cc3)C2)c1,nt,0.5,-0.6,-3.2,nt
CCOC(=O)Cc1csc(NC(=O)Cc2ccccc2[N+](=O)[O-])n1,-4.4,1.3,-7.9,8.6,-11.5
C[C@H]1CN([C@@H](C)CO)C(=O)c2cc(NS(=O)(=O)c3ccc(F)cc3)ccc2O[C@H]1CN(C)C(=O)Nc1ccccc1,-1.0,-5.3,nt,nt,27.3*
O=C(NN1C(=O)/C(=C/C=C/c2ccco2)SC1=S)c1ccncc1,42.8*,-4.2,nt,0.1,-3.1
CC(C)C#Cc1ccc2c(c1)O[C@H](CN(C)C)[C@@H](C)CN([C@H](C)CO)S2(=O)=O,0.1,-1.5,nt,nt,-2.9
C[C@@H]1CCCCO[C@@H](CN(C)CC2CCCCC2)[C@@H](C)CN([C@@H](C)CO)C(=O)c2cc(NC(=O)Nc3ccccc3)ccc2O1,1.5,-3.6,nt,nt,-10.0
